Assay outcomes (PubChem BioAssay)
Pol beta inh: blocks human DNA polymerase beta activity; P06746; Pol beta primer extension/strand displacement, fluorescence kinetic; Potency, µM (series often up to 114 µM), for the others: at the top dose activity change, negative = inhibition, usual class: inhibitors; 1.3% of 340,000 active; AID 485314; further: potency means the concentration at half of the fitted maximal effect; on the % scale 0 is the no-effect control and ±100 the full control effect
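Pol beta (10 nM) and compounds were preincubated 15 min at room temperature, then 50 nM substrate (final) started primer extension/strand displacement. Reads were taken at 0 and 10 min; concentration-response data were fitted to a four-parameter Hill equation.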
PI5P4Ka inh: inhibitors of human PI5P4K alpha | PI5P4Kalpha enzyme, ADP-Glo luminescence, 60 min; hits give low values | max response, % | AID 652105 | P48426 | 1.2% of 330,000 active; active means max response of -50% or lower; inconclusive means between -30% and -50%; inactive means -30% or higher; further: value at the top dose of about 77 µM; on the % scale 0 is the no-effect control and ±100 the full control effect
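qHTS, 1536-well: enzyme/substrate mix, compound by pin tool, 5 microM ATP final; RT 60 min; ADP-Glo reagents 1 (45 min) then 2 (30 min); luminescence.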
FEN1 inhibitor: inhibitors of human flap endonuclease 1 | Recombinant FEN1 flap cleavage, fluorescence, 15 min | Potency, µM (doses to about 114 µM), for inactives: at the highest dose activity change, negative = inhibition, hits mostly inhibitors | 0.35% of 390,000 active | AID 588795; further: potency means the concentration at half of the fitted maximal effect; on the % scale 0 is the no-effect control and ±100 the full control effect; nearly all actives have a fitted effect of over 65% in size
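Read-out was taken twice, immediately and after 15 min, following addition of 50 nM substrate to 10 nM FEN1 that had sat with test compound for 15 min at room temperature. Curves came from a four-parameter Hill model.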
POLK inh: inhibitors of human DNA polymerase kappa. Q9UBT6. purified Pol kappa, fluorescent DNA synthesis assay, 10 min. Potency, µM (series often up to 107 µM), inactives show top-dose activity, negative = inhibition, usual class: inhibitors. 0.53% of 400,000 active; further: potency means the concentration at half of the fitted maximal effect; on the % scale 0 is the no-effect control and ±100 the full control effect
Target sequence (Q9UBT6 whole entry, looked up): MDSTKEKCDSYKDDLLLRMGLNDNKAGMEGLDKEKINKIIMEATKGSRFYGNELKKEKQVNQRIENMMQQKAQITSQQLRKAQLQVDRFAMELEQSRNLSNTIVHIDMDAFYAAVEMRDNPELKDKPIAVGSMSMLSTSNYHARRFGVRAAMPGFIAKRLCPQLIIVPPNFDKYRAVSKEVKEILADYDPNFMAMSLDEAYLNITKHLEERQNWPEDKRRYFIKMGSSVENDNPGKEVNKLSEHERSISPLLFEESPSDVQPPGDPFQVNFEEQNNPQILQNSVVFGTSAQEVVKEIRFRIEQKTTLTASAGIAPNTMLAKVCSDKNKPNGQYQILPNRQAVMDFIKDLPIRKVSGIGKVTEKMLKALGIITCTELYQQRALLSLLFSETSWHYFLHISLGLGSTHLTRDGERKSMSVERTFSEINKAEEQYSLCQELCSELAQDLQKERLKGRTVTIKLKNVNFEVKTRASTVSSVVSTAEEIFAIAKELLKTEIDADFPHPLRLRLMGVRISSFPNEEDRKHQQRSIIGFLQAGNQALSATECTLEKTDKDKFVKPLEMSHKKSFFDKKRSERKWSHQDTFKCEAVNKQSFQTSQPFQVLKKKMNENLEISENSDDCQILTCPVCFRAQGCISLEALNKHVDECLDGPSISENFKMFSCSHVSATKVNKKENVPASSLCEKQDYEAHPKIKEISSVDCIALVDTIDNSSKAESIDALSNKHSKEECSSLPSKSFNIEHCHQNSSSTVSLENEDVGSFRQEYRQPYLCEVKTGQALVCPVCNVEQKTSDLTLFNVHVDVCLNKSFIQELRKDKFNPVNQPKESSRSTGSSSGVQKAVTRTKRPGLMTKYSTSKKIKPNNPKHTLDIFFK
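Activity was followed as the change in fluorescence between reads at 0 and 10 min after starting the reaction with 50 nM substrate. Beforehand, 10 nM polymerase had been preincubated with compound for 15 min at room temperature.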
POLH inh: inhibitors of human DNA polymerase eta. AID 588591. Potency, µM (titrated, usually from 114 µM), without a hit: at the top dose activity change, negative = inhibition, usual class: inhibitors. 1.2% of 390,000 active. Q9Y253. recombinant Pol eta, fluorescent DNA replication assay; further: potency means the concentration at half of the fitted maximal effect; on the % scale 0 is the no-effect control and ±100 the full control effect
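Fluorescent replication assay: 50 nM final substrate added after a 15 min room-temperature compound preincubation with 10 nM enzyme. Signal taken at 0 min and again at 10 min.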
Pol iota inh: inhibitors of human DNA polymerase iota. 1% of 390,000 active. Potency, µM (titrated, usually from 115 µM), without a hit: top-dose activity, negative = inhibition, hits mostly inhibitors. Q9UNA4. Pol iota fluorescent replication assay, 10 min; further: potency means the concentration at half of the fitted maximal effect
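Pol iota at 10 nM preincubated 15 min with compounds at room temperature; reaction started with fluorescent substrate, 50 nM final. Fluorescence read kinetically at 0 and 10 min; buffer-only wells as negative control.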
Starred values were filed as active, the others as inactive; ? = inconclusive; · = not tested or not shown; [ ] = dose if it differs, or a comment. Most compounds without a hit are left out; they make up all but 2.8% or so of the library. Unless noted, the call rests on the fitted dose curve; in most records, active means well fitted curve in the direction sought with a large enough effect; inconclusive means small, poorly fitted or top-dose-only effect, or another doubt; inactive means no such curve, though single readings can be large; an effect the other way counts as inactive or inconclusive.

SMILES	Pol beta inh	PI5P4Ka inh	FEN1 inhibitor	POLK inh	POLH inh	Pol iota inh
CCN(CC)CCCC(C)Nc1c2ccc(Cl)cc2nc2ccc(OC)cc12 (centres undefined)	16µM*	·	11µM*	8.9µM*	?	7.9µM*
C#CCOCCOCCOCCNc1nc(N2CCN(C(=O)C(Cc3cc4ccccc4[nH]3)n3cc(C(N)Cc4ccc(O)cc4)nn3)CC2)nc(N2CCN(C(=O)C(Cc3cc4ccccc4[nH]3)n3cc(C(N)Cc4ccc(O)cc4)nn3)CC2)n1 (centres undefined)	2%	-92*	-12%	-7%	-15%	-8%
NC(CSC(c1ccccc1)(c1ccccc1)c1ccccc1)C(=O)O (centres undefined)	·	-22	-3%	-19%	?	?
Cc1nn(CC(=O)NCCc2cccs2)c(=O)c2nn(-c3ccccc3)c(C)c12	?	-28	18%	-16%	-25%	35µM*
CCCCn1c(N)c(N(CCOC)C(=O)c2ccc(COc3ccccc3)o2)c(=O)[nH]c1=O	·	5	-8%	-4%	-11%	31%
COc1ccccc1/C=C/C=N/NC(=O)c1ccccn1	37%	0	-3%	0%	-3%	4%
Cc1cc(C(F)(F)F)c2c(n1)sc1c(O)cc(=O)[nH]c12	-10%	·	-27%	71µM*	-14%	3.2µM*
CN(CC(=O)NCCC1=CCCCC1)S(=O)(=O)c1ccc2c(c1)c(=O)n(C)c(=O)n2C	5%	-1	-2%	-19%	-5%	79µM*
O=C(Nc1ccccc1)c1ccccc1O	0%	·	4%	-7%	-11%	-9%
Cc1nc(/N=C(\N)NC(=O)c2ccccc2)nc2ccccc12	-11%	·	5%	-10%	-6%	?
COc1cccc(CNC(=O)C2CCN(Cc3cc4ccccc4n3Cc3ccc(C)cc3)CC2)c1	-26%	·	-7%	-2%[60.1 µM]	-24%	19%
COCc1c(Br)c(C)nc(OCC(=O)N/N=C/c2ccc(C)o2)c1C#N	17%	4	16%	-1%	-17%	0%
COc1cccc(C(=O)Nc2c(C(=O)c3ccc(F)cc3)oc3ccccc23)c1	45%	·	-9%	-15%	-12%	-7%
CCCCCCCNC1=CC(=O)CC(c2ccco2)C1 (centres undefined)	11µM*	·	-17%	-25%	-24%	?
COc1cccc(NS(=O)(=O)c2ccc3[nH]cc(C(=O)NC(C)c4ccccc4)c(=O)c3c2)c1 (centres undefined)	40µM*	·	2%	?	?	89µM*
Cc1c(Cl)cccc1NC(=O)CC(c1cccs1)N1Cc2ccccc2C1=O (centres undefined)	-18%	·	1%	-5%	4%	?
O=C1CCCN2N=C(SCC(=O)Nc3nccs3)SC2=N1	32µM*	-21	11%	-8%	79µM*	?
COC1=C/C(=C/c2c(N)n3nc(CC(=O)N4CCCC4)sc3nc2=O)C=CC1=O	-1%	-56*	-19%	?	-4%	?
CN(C)S(=O)(=O)c1ccc(C(=O)NCCC(=O)N2CCCC2)cc1	23%	3	7%	-4%	-18%	163%
Cc1ccc(NC(=O)CN2C(=O)S/C(=C\c3ccc(-c4cccc(C(=O)O)c4C)o3)C2=O)cc1	100µM*	·	·	·	·	·
O=C(O)CCc1ccc(-c2ccc(Br)cc2)n1Cc1ccco1	?	·	0%	-38%	56µM*	50µM*
CC(C)CN(C(=O)COC(=O)c1ccc([N+](=O)[O-])s1)c1c(N)n(Cc2ccccc2)c(=O)[nH]c1=O	·	-8	-19%	-8%	4%	-22%
Cc1ccc(NC(=O)CSc2nnc3[nH]c(=O)cc(-c4ccccc4)n23)cc1Cl	40µM*	·	-14%	-3%[60.1 µM]	-7%	0%
Cc1ccccc1Nc1n[nH]c(=S)s1	·	?	·	·	-8%	·
CC(C)CC1C(C#N)=C(N)Oc2n[nH]c(-c3ccccc3)c21 (centres undefined)	-19%	-57*	-2%	-2%	-28%	45%
SMILES	Pol beta inh	PI5P4Ka inh	FEN1 inhibitor	POLK inh	POLH inh	Pol iota inh
Cc1ccc(C2OC(=O)C=C2c2ccccc2)cc1 (centres undefined)	·	7	11%	1%	-17%	27%
CCOc1ccc2ccccc2c1/C=N/NC(=O)c1ccncc1	20µM*	?	-25%	-11%	-4%	6%
Cc1n[nH]c(C)c1S(=O)(=O)N1CCC(C(=O)Nc2cccc(F)c2)CC1	-2%	9	18%	-11%	2%	?
COc1ccc(C(=O)CCC(=O)Nc2cccnc2)cc1OC	-2%	0	-8%	-6%	-17%	52%
COc1ccc(Br)cc1CNC(=O)c1ccc2c(c1)nc1n2CCCCC1	5%	·	11%	-12%[60.1 µM]	4%	13%
COc1cccc(/C=N/Nc2nnc(C)n2N)c1OCc1ccccc1Cl	-2%[57.1 µM]	-6	-24%	-6%	-7%	20µM*
Cc1ccc(NC(=O)CSc2nc(-c3cccs3)nc3cc(=O)[nH]n23)cc1	32µM*	·	-14%	-34%	79µM*	?
c1ccc2cnccc2c1	·	·	12%	-5%	·	22%
C=CCn1c(NS(=O)(=O)c2ccccc2)c(S(=O)(=O)c2ccc(C)cc2)c2nc3ccccc3nc21	?	7	-11%	5%	89µM*	3.2µM*
CCN(CC)S(=O)(=O)c1ccc(C(=O)NCCSc2c(-c3ccc(C)cc3)[nH]c3ccccc23)cc1	0%	·	-12%	-1%	-16%	-7%
Cc1csc(NC(=O)c2cc(C)nc3ccccc23)n1	17%	-4	-7%	-9%	-8%	58%
COc1cccc(NC(=O)c2ccc3[nH]c(C)cc(=O)c3c2)c1	1%	·	-6%	11%	-11%	20%
CC(=O)N(c1ccc2oc(=O)sc2c1)S(=O)(=O)c1ccccc1	35%	-18	-8%	-6%	-8%	-17%
Cc1cc(/C=C/c2ccc3cc(N(C)C)ccc3[n+]2C)c(C)n1-c1ccccc1	·	·	·	28µM*	·	·
CC1=C(C(=O)OC(C)C)C(c2ccco2)NC(=O)N1 (centres undefined)	50µM*	?	-5%	-13%	?	?
COc1ccccc1/C=C/C=N/NC(=O)c1cc(-c2ccco2)[nH]n1	25µM*	-72*	-2%	?	?	?
CC(=O)C(=Cc1ccc(-c2ccccc2)cc1)C(=O)c1ccccc1	·	-1	·	·	·	·
O=c1c(C(c2ccccc2)c2c(O)sc3ccccc3c2=O)c(O)sc2ccccc12	32µM*	·	5%	-2%	-13%	21%
C#CCOCCOCCOCCNc1nc(N2CCN(C(=O)CCCCCCCCCCNC(=O)[C@H]([C@@H](C)CC)n3cc(CCCCCN)nn3)CC2)nc(N2CCN(C(=O)CCCCCCCCCCNC(=O)[C@@H]([C@H](C)O)n3cc(C)nn3)CC2)n1	·	?	56µM*	?	?	?
COc1ccc(-c2cc(-c3ccc(Cl)cc3)c(C#N)c(SCC(=O)O)n2)cc1	32µM*	-12	-18%	-3%	4%	-14%
O=C(c1ccc2c(=O)n(CCc3ccccc3)c(=O)[nH]c2c1)N1CCN(C(=O)c2ccco2)CC1	·	·	11%	-10%	·	0%
